# Hits are enriched below; roughly 2.1% of the tested compounds scored in any of these assays.
# PD-1 reverse act: activators reversing PD-1 mediated T-cell inhibition; primary human CD4 T cells, PD-L1 beads, CellTiter-Glo 96 h; activation, % (no concentration beside the values); 29,000 tested, under 10 active; AID 2316; call rule not given here;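 note: 0% = median vehicle wells and 100% = positive control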
# YB-1 expression: YB-1 expression inhibition; U2OS, qRT-PCR YB-1 vs CDIP delta delta Cp, 16 h; active compounds read high; zero = DMSO, each unit about twofold; delta delta Cp (YB-1 minus CDIP) (no concentration beside the values); 30,000 tested, 0.37% active; AID 434959;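 active = delta delta Cp rounded down to an integer at or above 3, about 3 SD of DMSO wells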;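 note: higher means less YB-1 transcript or more CDIP transcript relative to DMSO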
# ROS inducer: raises reactive oxygen species in U2OS cancer cells; U2OS ROS induction, H2DCF-DA fluorescence; ROS induction (% of piperlongumine), % at 10 µM; 46,000 tested, 2% active; AID 624156; in the data active = ROS induction above about 79%, passing the limit was not always enough;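 note: 0% = DMSO vehicle median and 100% = reference compound median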
# Active calls of the source: *; x = no result shown.
SMILES,PD-1 reverse act,YB-1 expression,ROS inducer
CCCc1c(-c2ccccc2)nc2sc3c(c2c1N)CCCCC3,x,x,169*
CC1C2CC(C(S(=O)(=O)N3CCOCC3)C2=O)C1(C)C (stereo not drawn),0,-0.19,115*
C=CC[C@]12N=C(c3ccc(OCCCO)cc3)O[C@H]1c1ccccc1CN(CCS(=O)(=O)c1ccccc1)C2=O,x,0.35,13
C[C@@H]1CN([C@@H](C)CO)C(=O)CCCn2nncc2CO[C@H]1CN(C)S(=O)(=O)c1ccc(Oc2ccccc2)nc1,x,-0.33,138*
C[C@H]1CN([C@@H](C)CO)C(=O)CCCn2nncc2CO[C@H]1CN(C)Cc1ccc(-c2ccccc2)cc1,x,-0.4,15
CN(C(=O)C(Cl)Cl)c1ccc(OC(=O)c2ccco2)cc1,0,3.7*,-5
Cc1ccc(S(=O)(=O)Nc2ccc3c(c2)C(=O)N([C@H](C)CO)C[C@H](C)[C@@H](CN(C)C(=O)Nc2ccc(C(F)(F)F)cc2)OCCCC[C@@H](C)O3)cc1,x,0.3,40
CCc1ccccc1NC(=O)C(C(C)C)N1C(=O)c2ccccc2C1=O (stereo not drawn),x,x,0
COc1ccc(S(=O)(=O)Nc2cccc3c2O[C@H](CN(C)Cc2ccc(Cl)c(Cl)c2)[C@H](C)CN([C@@H](C)CO)C3=O)cc1,-2,-0.0042,84*
CC(C)NC(=O)N(C)C[C@H]1Oc2c(NC(=O)Nc3ccc4c(c3)OCO4)cccc2C(=O)N([C@@H](C)CO)C[C@H]1C,1,0.061,90*
C[C@@H]1CN([C@@H](C)CO)C(=O)c2cccc(NC(=O)C3CC3)c2O[C@@H]1CN(C)Cc1ccc(Oc2ccccc2)cc1,2,0.53,11
COC(=O)C(CC#Cc1ccc2c(c1)[C@]1(C(=O)N2)[C@H](c2ccccc2OCCO)N2[C@H](c3ccccc3)[C@H](c3ccccc3)OC(=O)[C@H]2[C@@H]1C(=O)N1CCN(c2ncccn2)CC1)C(=O)OC,x,-0.15,99*
Cc1cc(-c2nc(-c3ccnn3S(=O)(=O)c3cccc(C(F)(F)F)c3)cs2)no1,x,x,29
C[C@H]1CN([C@@H](C)CO)C(=O)Cc2cc(NC(=O)c3ccncc3)ccc2O[C@@H]1CN(C)S(=O)(=O)c1ccc(Cl)cc1,x,0.15,24
CC1C(=O)C(=O)[C@@H]2O[C@@H]2C1=O (stereo partly drawn),0,-1.9,-12
O=C(N/N=C/c1c(F)c(F)c(F)c(F)c1F)c1ccccn1,x,-0.4,117*
CCC(Sc1nc2ccc(Br)cc2c2nc3ccccc3n12)C(=O)NCC1CCCO1 (stereo not drawn),x,x,-8
O=C(Oc1ccc(OC(=O)c2ccco2)cc1)c1ccco1,-5,0.52,-3
S=C(NCc1ccccc1Cl)NC12CC3CC(CC(C3)C1)C2,-9,0.15,24
CCOc1cc2[nH]c(=O)n(CCC(=O)NC3CCCCC3C)c(=O)c2cc1OCC (stereo not drawn),x,x,-4
O=C(Nc1ccccc1)Oc1ccccc1N1CCCCC1,x,x,-4
CCOC(=O)c1cnc2ccc(OCC)cc2c1NC(C)CC (stereo not drawn),-21,-0.39,42
COc1ccc(S(=O)(=O)Nc2cccc3c2O[C@H](CN(C)Cc2ccc(Cl)c(Cl)c2)[C@@H](C)CN([C@H](C)CO)C3=O)cc1,x,-0.035,5
Cc1ccc(S(=O)(=O)Nc2cccc3c2O[C@H](CN(C)Cc2ccc(Oc4ccccc4)cc2)[C@H](C)CN([C@H](C)CO)C3=O)cc1,-1,0.093,125*
C[C@@H]1CN([C@H](C)CO)C(=O)c2cc(NC(=O)C3CC3)ccc2O[C@H]1CN(C)C(=O)Nc1ccc(C(F)(F)F)cc1,-4,-0.094,1
O=C1O[C@@H](c2ccccc2)[C@@H](c2ccccc2)N2[C@@H](c3ccc(O)cc3)[C@]3(C(=O)Nc4ccccc43)[C@@H](C(=O)NC[C@H](O)c3ccccc3)[C@H]12,x,-0.51,5
C[C@@H]1CN([C@H](C)CO)C(=O)c2cc(NC(=O)C3CC3)ccc2O[C@H]1CN(C)C(=O)NC1CCCCC1,0,-0.021,-7
O=C(CN1CCc2ccccc21)Nc1scc2c1c(=O)oc1ccccc12,0,-0.053,-2
COc1ccc(CCNC(=O)c2ccc3c(=O)n(CC4CCCO4)c(=S)[nH]c3c2)cc1OC (stereo not drawn),5,-0.46,3

# High-throughput results as filed in PubChem.
